For 40 molecules, viability and inhibition results are on record in PubChem BioAssay.

The source made the active and inactive calls. Cut-off read from the data, not from the text of the source, unless noted: active = inhibition above about 30%; inactive = the rest.

One experiment in a line: reversal of MRP1-mediated doxorubicin resistance, pilot screen, H69AR cells, doxorubicin co-treatment (AID 601). As to conditions: H69AR cells, CellTiter-Glo, 72 h; compound alone cytotoxicity; at 10 µM.
Regarding `CC(=O)Nc1ccc(S(=O)(=O)Nc2nc3c(s2)CCCC3)cc1`, the viability was 99.5%.

`CCOC(=O)C(CC)Sc1ncnc2nc[nH]c12` (centres undefined): the viability is 101%.

Consider `COc1cc2c(cc1OC)-c1nnc(C)n1C1(CCCC1)C2`, for which the viability was 99%.

As to `Nc1nc2n(n1)C(c1cccc(Br)c1)CC(c1ccccc1)N2` (centres undefined), the viability was 88.8%.

A short description of the next experiment: 384-well plate pilot, post-Golgi transport modulator project, inhibition of yeast transport mutant growth (AID 636; in the data active = inhibition above about 31%). As to conditions: absorbance 615 nm, about 18 h, stronger effect = higher value.
In the case of `COc1ccc(C(=O)NCc2nnc(SC)n2C2CCCCC2)cc1`, the inhibition was -3.33% (inactive).

`Oc1ccc(Cl)cc1-c1cc(-c2ccccc2)n[nH]1`: the inhibition was -0.53% (inactive).

As to `O=C(CCCn1c(=O)c2sccc2n(Cc2cc(=O)n3ccccc3n2)c1=O)NCc1ccco1`, the inhibition was 3.59% (inactive).

On to `COC(=O)c1cn(NC(=O)C2CCCO2)c(=O)c2ccccc12` (centres undefined), for which the inhibition was -6.35% (inactive).

In the case of `CCN(CC)CCCNC(=O)c1cn(C)c2ccc(S(=O)(=O)N(C)C)cc2c1=O`, the inhibition is -0.26% (inactive).

As for `Cc1nnc(SCCn2c(N3CCC(Cc4ccccc4)CC3)nc3c2c(=O)[nH]c(=O)n3C)s1`, the inhibition is -5.21% (inactive).

`O=C(C(Cc1ccccc1)n1cccc1)N1CCCCCC1` (centres undefined): the inhibition was -0.13% (inactive).

In the case of `O=C(Cn1nc(Cc2ccncc2)c2ccccc2c1=O)N1CCN(C(=O)c2ccco2)CC1`, the inhibition is -4.93% (inactive).

For the molecule `COc1ccc(-c2nc(CS(=O)CC(=O)NCc3ccccn3)c(C)o2)cc1` (centres undefined), the inhibition is -3.47% (inactive).

Regarding `CCn1c(SCC(=O)Nc2ccc(Cl)cc2)nnc1C1CC1`, the inhibition was -2.27% (inactive).

Regarding `CCOC(=O)CN(C(=O)c1ccccc1)c1ccccc1C`, the inhibition is 0.78% (inactive).

`COC(=O)Cc1cc(=O)[nH]c(Nc2nc3ccccc3o2)n1`: the inhibition is -1.03% (inactive).

With `COc1ccc(C2CC(c3cccc(C)c3)n3ncnc3N2)cc1` (centres undefined), the inhibition is 5.6% (inactive).

As for `CC1CCCCN1CCNC(=O)C1CCN(S(=O)(=O)c2cccc3cccnc23)CC1` (centres undefined), the inhibition is -2.53% (inactive).

Consider `CCCCSc1nc(CCC)cc(=O)[nH]1`, for which the inhibition was 2.05% (inactive).

Turning to `CC1(C)CC(=O)C2=C(C1)NC(=O)CC2c1ccc(N(CCC#N)CCC#N)cc1` (centres undefined), the inhibition is -5.68% (inactive).

Regarding `Cc1cccc(OCC(=O)N2CCN(C(=O)Cc3ccccc3)CC2)c1`, the inhibition is -7.33% (inactive).

Take `O=C1CC(c2cccnc2)c2cc3c(cc2N1)OCO3` (centres undefined): the inhibition was -0.13% (inactive).

Take `CCc1nn(CC(=O)NCCCN2CCc3ccccc3C2)c(=O)c2cc3sccc3n12`: the inhibition was -3.46% (inactive).

As to `Cc1ccc(-c2nc3cc(NC(=O)C(C)C)ccc3o2)cc1`, the inhibition was -1.92% (inactive).

As for `CC(CC(=O)NC1CCSC1=O)c1ccccc1` (centres undefined), the inhibition was -4.32% (inactive).

For the molecule `COc1ccc(C2CC(c3ccc(OC)cc3)n3nc(N)nc3N2)cc1` (centres undefined), the inhibition was 0.77% (inactive).

For `COC(=O)COc1cccc(NC(=O)COc2ccccc2)c1`, the inhibition was -0.13% (inactive).

For the molecule `COc1ccc(OCCSc2nc3ccccc3n2CC(=O)O)cc1`, the inhibition is -3.21% (inactive).

`Cc1cccnc1-n1c(CCN2C(=O)c3ccccc3C2=O)nc2ccccc2c1=O`: the inhibition was 1.28% (inactive).

Take `CC(=O)N(c1ccc(Br)cc1)C1C=CS(=O)(=O)C1` (centres undefined): the inhibition is -5.33% (inactive).

As for `Cc1ccccc1Cn1cc(/C=N/n2cnnc2)c2ccccc21`, the inhibition is -2.6% (inactive).

In the case of `CCOC(=O)N1CCN(c2cc(=O)n(-c3ccccc3Cl)c(=O)[nH]2)CC1`, the inhibition was 0.27% (inactive).

Turning to `CCCCN(C)Cc1c(O)ccc2c(-c3ccccc3)cc(=O)oc12`, the inhibition is -2.7% (inactive).

Turning to `CCCCn1c(CN2CCN(c3ccc(F)cc3)CC2)nc2c1c(=O)n(C)c(=O)n2C`, the inhibition was -3.33% (inactive).

Take `CCn1c(SCC(=O)Nc2cccc(C)c2)nc2c(c1=O)SC(C)C2` (centres undefined): the inhibition is -3.07% (inactive).

For `COc1cccc(C2CC(c3ccc(C)cc3)n3nc(N)nc3N2)c1` (centres undefined), the inhibition is -4.1% (inactive).

`Cc1cc(C)cc(N(CC(=O)Nc2cccc(C)n2)S(=O)(=O)c2c(C)noc2C)c1`: the inhibition is -0.64% (inactive).

`Cc1noc(C)c1S(=O)(=O)N1CCN(Cc2ccc3c(c2)OCO3)CC1`: the inhibition was -0.93% (inactive).

As for `Cn1c(C(=O)NCCCN2CCCCCC2)cc2c(=O)n(C)c3ccccc3c21`, the inhibition was 4.36% (inactive).

For `CS(=O)(=O)N(Cc1ccco1)CC(O)Cn1c2ccccc2c2ccccc21` (centres undefined), the inhibition is -3.9% (inactive).

Turning to `CC(=O)Nc1ccc(S(=O)(=O)Nc2nc3c(s2)CCCC3)cc1`, the inhibition was -8.93% (inactive).

Take `CCOC(=O)C(CC)Sc1ncnc2nc[nH]c12` (centres undefined): the inhibition was 0.13% (inactive).

Consider `COc1cc2c(cc1OC)-c1nnc(C)n1C1(CCCC1)C2`, for which the inhibition is 1.28% (inactive).

Turning to `Nc1nc2n(n1)C(c1cccc(Br)c1)CC(c1ccccc1)N2` (centres undefined), the inhibition is -3.33% (inactive).

A short description of a further experiment: growth suppression of yeast trafficking mutant, preliminary HTS, modulators of trafficking downstream of Golgi apparatus project, 1536-format plate, OD 615 nm (AID 637). The note with it: yeast transport mutant growth, absorbance 615 nm, 18 h; stronger effect = higher value.
For the molecule `COc1ccc(C(=O)NCc2nnc(SC)n2C2CCCCC2)cc1`, the inhibition was -3.44% (inactive).

For the molecule `Oc1ccc(Cl)cc1-c1cc(-c2ccccc2)n[nH]1`, the inhibition is 100% (active).

With `O=C(CCCn1c(=O)c2sccc2n(Cc2cc(=O)n3ccccc3n2)c1=O)NCc1ccco1`, the inhibition is -4.33% (inactive).

Consider `COC(=O)c1cn(NC(=O)C2CCCO2)c(=O)c2ccccc12` (centres undefined), for which the inhibition was -0.49% (inactive).

With `CCN(CC)CCCNC(=O)c1cn(C)c2ccc(S(=O)(=O)N(C)C)cc2c1=O`, the inhibition was 1.5% (inactive).

`Cc1nnc(SCCn2c(N3CCC(Cc4ccccc4)CC3)nc3c2c(=O)[nH]c(=O)n3C)s1`: the inhibition was -5.56% (inactive).

Turning to `O=C(C(Cc1ccccc1)n1cccc1)N1CCCCCC1` (centres undefined), the inhibition is -6.89% (inactive).

On to `O=C(Cn1nc(Cc2ccncc2)c2ccccc2c1=O)N1CCN(C(=O)c2ccco2)CC1`, for which the inhibition is -4.5% (inactive).

In the case of `COc1ccc(-c2nc(CS(=O)CC(=O)NCc3ccccn3)c(C)o2)cc1` (centres undefined), the inhibition was -2.46% (inactive).

Take `CCn1c(SCC(=O)Nc2ccc(Cl)cc2)nnc1C1CC1`: the inhibition was 1.67% (inactive).

For the molecule `CCOC(=O)CN(C(=O)c1ccccc1)c1ccccc1C`, the inhibition was -11% (inactive).

On to `COC(=O)Cc1cc(=O)[nH]c(Nc2nc3ccccc3o2)n1`, for which the inhibition is -3.33% (inactive).

On to `COc1ccc(C2CC(c3cccc(C)c3)n3ncnc3N2)cc1` (centres undefined), for which the inhibition was -9.02% (inactive).

With `CC1CCCCN1CCNC(=O)C1CCN(S(=O)(=O)c2cccc3cccnc23)CC1` (centres undefined), the inhibition is -2.46% (inactive).

Regarding `CCCCSc1nc(CCC)cc(=O)[nH]1`, the inhibition was -12.5% (inactive).

For `CC1(C)CC(=O)C2=C(C1)NC(=O)CC2c1ccc(N(CCC#N)CCC#N)cc1` (centres undefined), the inhibition was -1.8% (inactive).

Turning to `Cc1cccc(OCC(=O)N2CCN(C(=O)Cc3ccccc3)CC2)c1`, the inhibition was -0.97% (inactive).

In the case of `O=C1CC(c2cccnc2)c2cc3c(cc2N1)OCO3` (centres undefined), the inhibition is -9.18% (inactive).

As to `CCc1nn(CC(=O)NCCCN2CCc3ccccc3C2)c(=O)c2cc3sccc3n12`, the inhibition is 1% (inactive).

Regarding `Cc1ccc(-c2nc3cc(NC(=O)C(C)C)ccc3o2)cc1`, the inhibition was -10.3% (inactive).

For the molecule `CC(CC(=O)NC1CCSC1=O)c1ccccc1` (centres undefined), the inhibition was 0% (inactive).

With `COc1ccc(C2CC(c3ccc(OC)cc3)n3nc(N)nc3N2)cc1` (centres undefined), the inhibition was 0.17% (inactive).

On to `COC(=O)COc1cccc(NC(=O)COc2ccccc2)c1`, for which the inhibition is -7.33% (inactive).

Take `COc1ccc(OCCSc2nc3ccccc3n2CC(=O)O)cc1`: the inhibition was -2% (inactive).

Consider `Cc1cccnc1-n1c(CCN2C(=O)c3ccccc3C2=O)nc2ccccc2c1=O`, for which the inhibition was -10.3% (inactive).

Take `CC(=O)N(c1ccc(Br)cc1)C1C=CS(=O)(=O)C1` (centres undefined): the inhibition is 1.5% (inactive).

In the case of `Cc1ccccc1Cn1cc(/C=N/n2cnnc2)c2ccccc21`, the inhibition is 4.83% (inactive).

Regarding `CCOC(=O)N1CCN(c2cc(=O)n(-c3ccccc3Cl)c(=O)[nH]2)CC1`, the inhibition was 12.5% (inactive).

Take `CCCCN(C)Cc1c(O)ccc2c(-c3ccccc3)cc(=O)oc12`: the inhibition was 2.95% (inactive).

Consider `CCCCn1c(CN2CCN(c3ccc(F)cc3)CC2)nc2c1c(=O)n(C)c(=O)n2C`, for which the inhibition was -5.74% (inactive).

For `CCn1c(SCC(=O)Nc2cccc(C)c2)nc2c(c1=O)SC(C)C2` (centres undefined), the inhibition is -0.67% (inactive).

Turning to `COc1cccc(C2CC(c3ccc(C)cc3)n3nc(N)nc3N2)c1` (centres undefined), the inhibition is 3.5% (inactive).

As for `Cc1cc(C)cc(N(CC(=O)Nc2cccc(C)n2)S(=O)(=O)c2c(C)noc2C)c1`, the inhibition was -2% (inactive).

For `Cc1noc(C)c1S(=O)(=O)N1CCN(Cc2ccc3c(c2)OCO3)CC1`, the inhibition was 0% (inactive).

Turning to `Cn1c(C(=O)NCCCN2CCCCCC2)cc2c(=O)n(C)c3ccccc3c21`, the inhibition is -3% (inactive).

On to `CS(=O)(=O)N(Cc1ccco1)CC(O)Cn1c2ccccc2c2ccccc21` (centres undefined), for which the inhibition was -4.5% (inactive).

In the case of `CC(=O)Nc1ccc(S(=O)(=O)Nc2nc3c(s2)CCCC3)cc1`, the inhibition was -9.52% (inactive).

`CCOC(=O)C(CC)Sc1ncnc2nc[nH]c12` (centres undefined): the inhibition was -7.27% (inactive).

As to `COc1cc2c(cc1OC)-c1nnc(C)n1C1(CCCC1)C2`, the inhibition is -1.17% (inactive).

As for `Nc1nc2n(n1)C(c1cccc(Br)c1)CC(c1ccccc1)N2` (centres undefined), the inhibition is 0.83% (inactive).
